Only some compounds are listed: those with a hit (about 18% of all), similar ones and a draw of the others.
TGFb SMAD3 inh = blocks TGF-b signaling; HepG2 CAGA-GFP TGF-b/SMAD3 reporter, GFP fluorescence, 18 h; TGF-beta stimulated, 500 pg/mL final; actives 1.2% (n = 410,000); Potency, µM (titrated, usually from 46.1 µM), most hits filed as inhibitors; further: nearly all actives have a fitted effect of over 65% in size
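Using HEPG2 CAGA-GFP reporter cells at 1000 cells/well, we pinned test compounds, stimulated with recombinant TGF-beta (500 pg/mL final) and measured total well GFP after 18 h.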
TDP1 inh = inhibitors of human tyrosyl-DNA phosphodiesterase TDP1; Q9NUW8; recombinant TDP1, AlphaScreen DNA substrate cleavage; Potency, µM (highest dose often 130 µM), hits mostly inhibitors; actives 0.28% (n = 350,000); further: nearly all actives have a fitted effect of over 40% in size
Target sequence (Q9NUW8 whole entry, looked up): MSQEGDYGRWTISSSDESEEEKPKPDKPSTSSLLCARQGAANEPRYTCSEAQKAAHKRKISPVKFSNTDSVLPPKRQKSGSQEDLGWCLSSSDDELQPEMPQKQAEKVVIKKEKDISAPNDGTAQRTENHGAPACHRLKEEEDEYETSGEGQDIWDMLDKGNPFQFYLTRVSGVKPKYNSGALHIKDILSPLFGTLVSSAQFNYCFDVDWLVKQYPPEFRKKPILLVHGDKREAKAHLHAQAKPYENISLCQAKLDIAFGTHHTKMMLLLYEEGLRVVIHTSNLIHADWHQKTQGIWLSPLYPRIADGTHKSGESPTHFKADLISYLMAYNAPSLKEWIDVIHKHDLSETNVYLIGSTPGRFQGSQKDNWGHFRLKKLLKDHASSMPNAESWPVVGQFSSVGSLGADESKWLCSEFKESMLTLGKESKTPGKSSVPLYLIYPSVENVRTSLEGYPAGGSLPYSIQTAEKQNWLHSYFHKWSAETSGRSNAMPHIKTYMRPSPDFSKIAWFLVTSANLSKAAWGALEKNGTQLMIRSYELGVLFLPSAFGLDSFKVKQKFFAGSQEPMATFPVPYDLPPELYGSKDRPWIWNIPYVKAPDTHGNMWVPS
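Compounds were preincubated with Tdp1 (1 nM final) for 15 min at room temperature before substrate (15 nM final) started a 5 min reaction; beads (10 ug/ml final) were then added for 10 min before AlphaScreen detection.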
TDP1 cell noCPT = qHTS for Inhibitors of human tyrosyl-DNA phosphodiesterase 1 (TDP1): qHTS in cells in absence of CPT; DT40 Tdp1-/- hTDP1 cells, no CPT, ATP luminescence, 48 h; Potency, µM (titrated, usually from 46.2 µM), most hits filed as inhibitors; actives 15% (n = 420,000); further: nearly all actives have a fitted effect of over 55% in size
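Chicken DT40 Tdp1-/- cells stably complemented with human TDP1 were seeded at 400 cells/well with DMSO in place of 20 nM camptothecin. After compound pinning, cells grew at least 48 hr at 37 °C; viability read by CellTiter-Glo luminescence.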
IL1B secr inh = inhibitors of inflammasome signaling (IL-1 beta secretion) | AID 743279 | actives 4.7% (n = 360,000) | THP-1 LPS/ATP IL-1B secretion, AlphaLISA, 16 h; active compounds read low | activity change, % at 57.5 µM; in the data active means activity change below about -50%; inconclusive means mostly about -30% to -49%
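Secreted IL-1B measured by AlphaLISA bead assay after 16 h compound exposure of THP-1 cells; compounds (final up to 57.5 uM) added 1 h before LPS (250 ng/mL) and ATP (1.25 mM) stimulation; lower signal means less secretion.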
HepG2 viability = counter-screen for TGF-b inhibitors: cytotoxicity in HepG2 cells. HepG2 CAGA-GFP viability, ATP luminescence, 18 h. Potency, µM (doses to about 46.1 µM), usual class: cytotoxic. actives 0.76% (n = 410,000). AID 588856
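CellTiter-Glo luminescence gave cytotoxicity after 18 hours at 37 degrees C. The cells were HepG2 CAGA-GFP in 1% FBS DMEM, stimulated with 500 pg/mL TGF-beta after compound addition. %Activity was normalised to no-cell wells (complete cell-killing) and DMSO (no toxicity), and curves were fitted and classified.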
TDP1 cell CPT = growth inhibition of DT40 Tdp1-/-;hTDP1 cells with camptothecin (screen for TDP1 inhibitors). Potency, µM (titrated, usually from 46.2 µM), actives largely listed as inhibitors. actives 12% (n = 420,000). chicken DT40 Tdp1-/-;hTDP1 cells + 20 nM CPT, ATP luminescence, 48 h; further: nearly all actives have a fitted effect of over 55% in size
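Chicken DT40 Tdp1-/- cells complemented with human TDP1, 400 cells/well, exposed to compounds plus 20 nM camptothecin for at least 48 h at 37 C; viability read as ATP content by CellTiter-Glo luminescence.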
Hits are given with their value; . = inactive; ? = inconclusive; / = no result shown; [ ] = another dose, or the depositor's remark. Unless noted, the call rests on the fitted dose curve; in most records, active means well fitted curve in the direction sought with a large enough effect; inconclusive means small, poorly fitted or top-dose-only effect, or another doubt; inactive means no such curve, though single readings can be large; an effect the other way counts as inactive or inconclusive.

SMILES | TGFb SMAD3 inh | TDP1 inh | TDP1 cell noCPT | IL1B secr inh | HepG2 viability | TDP1 cell CPT
CCC1CCCCN1S(=O)(=O)c1ccc(C(=O)Nc2nnc(C3CC3)o2)cc1 (centres undefined) | . | . | ? | . | . | ?
COc1ccc(C2(c3ccc(OC)cc3)NC(=O)N(CC(=O)Nc3cc(C)ccc3OC)C2=O)cc1 | . | . | ? | . | . | 18µM
CCCN(CC(=O)Nc1ccccc1C)C(=O)C1CCN(S(=O)(=O)c2cccc(C(F)(F)F)c2)CC1 | . | . | . | . | . | .
O=C(O)C(C(O)c1ccc([N+](=O)[O-])cc1)[n+]1ccccc1 (centres undefined) | . | . | . | . | . | ?
CC(C)Oc1ccc(C(=O)OCC(=O)NC(=O)NC2CCCC2)cc1 | . | . | . | . | . | .
O=S(=O)(NCCc1ccc(Cl)cc1)c1ccc(N2CCCCS2(=O)=O)cc1 | . | . | 23µM | / | . | 18µM
Cc1ccc(S(=O)(=O)N2C[C@H]3C(=O)C[C@@H](c4ccccc4)N(S(=O)(=O)c4ccc(Br)cc4)[C@H]3C[C@H]2c2ccccc2)cc1 | . | / | . | . | . | .
COC(=O)[C@]1(Cc2ccccc2)N[C@H](CN(C)C(=O)Nc2ccc(OC)cc2)[C@@H]2C(=O)N(Cc3ccccc3)C(=O)[C@@H]21 | ? | . | 8.2µM | . | . | 18.4µM
CCCCNC(=O)CSc1nc2cc3c(cc2c(=O)n1CCCCCC(=O)NCc1ccc(OC)cc1)OCO3 | . | . | . | / | . | .
CC(C)(CC(=O)N1CCN(c2ccc(Cl)cc2)CC1)CC1=NS(=O)(=O)c2ccccc2N1 | . | . | 12µM | -51 | . | 18µM
CCOC(=O)N/N=C(\CCC(=O)O)c1cccs1 | . | / | . | . | . | .
O=C1NC(=S)SC1=Cc1ccc(Cl)cc1 | ? | / | 20.6µM | . | . | ?
O=C(CN1CCCC1)Nc1nc(-c2ccc(Cl)cc2)cs1 | . | / | 16µM | . | . | 26µM
COc1ccc(N2CC(O)=C(c3nc(-c4ccc(Br)cc4)cs3)C2=N)cc1 | . | . | ? | . | . | ?
COc1cc(C(O)c2nc(-c3ccc(N(C)C)cc3)cs2)ccc1F (centres undefined) | . | / | 23.1µM | -61.6 | . | 16.4µM
O=[N+]([O-])c1ccc(Cl)c(C[n+]2cccc3ccccc32)c1 | . | / | 18µM | . | . | 21µM
CCN(Cc1cccs1)C(=O)CN1C(=O)NC2(CCCc3ccccc32)C1=O (centres undefined) | . | . | . | . | . | 20.6µM
O=C(NCCc1ccc(Cl)cc1Cl)C1=CC=CN2CCS(=O)(=O)N=C12 | . | . | ? | . | . | .
COc1cccc(C(C(=O)NC2CCCC2)N(C(=O)c2ccco2)c2ccc(C(C)=O)cc2)c1OC (centres undefined) | . | / | ? | . | . | .
COc1ccccc1C(=O)NNc1ncc(C)s1 | . | . | ? | . | . | ?
O=C(NCc1ccco1)c1ccc(-c2ccc3nccn3c2)cc1 | . | / | ? | -101 | . | 23µM
CC(C)CC(=O)Nc1ccc2nc(SCC(=O)N3CCOCC3)sc2c1 | . | . | ? | / | . | .
O=C(Cn1cnc2c(OCc3ccccc3)ncnc21)NCCc1c[nH]c2ccccc12 | . | . | . | . | . | .
Cc1nc2nc[nH]n2c(=O)c1CCC(=O)Nc1ccc(F)cc1 | . | . | . | / | . | .
CC(C)NCC(O)COC1CCC(C(C)(C)C)CC1 (centres undefined) | . | . | ? | . | . | ?
SMILES | TGFb SMAD3 inh | TDP1 inh | TDP1 cell noCPT | IL1B secr inh | HepG2 viability | TDP1 cell CPT
CCCn1nc(C(=O)NNC(=O)C2CSC3(C)CCC(=O)N23)c2ccccc2c1=O (centres undefined) | . | . | . | . | . | .
O=C(C=Cc1ccccc1)c1c[nH]c2ccccc2c1=O | ? | / | 6.5µM | -98 | . | 6.5µM
O=C(NCc1ccccc1Cl)C(=O)NCC(c1cccs1)S(=O)(=O)c1cccs1 (centres undefined) | . | . | 18µM | / | . | ?
CC(=O)NC(NC(=S)Nc1cccc(Br)c1)C(Cl)(Cl)Cl (centres undefined) | . | / | ? | -60 | . | ?
COc1ccc(O)c(C(=O)c2coc(=N)c(C(=O)Nc3ccc(SC(F)F)cc3)c2)c1 | ? | . | 18µM | -54 | . | ?
C[C@H](CO)N1C[C@H](C)[C@@H](CN(C)Cc2ccncc2)Oc2c(NC(=O)CCCCCC(=O)Nc3ccccc3N)cccc2C1=O | . | . | 23.1µM | . | . | ?
Fc1ccc(CNCc2ccccc2C(F)(F)F)cc1 | . | . | . | . | . | .
COc1ccc(OC)c(-c2csc(NC(=O)CSCC(=O)Nc3cc(C)on3)n2)c1 | . | . | . | . | . | .
C#CCCc1ccccc1/C=[N+](/C)[O-] | 16µM | . | ? | . | . | 23µM
Cc1cn([C@H](C(=O)NCCCCCCCCCCC(=O)N2CCN(C(=O)OC(C)(C)C)CC2)[C@@H](C)O)nn1 | . | . | 16µM | . | . | 23µM
CCCCCCSc1cc(C)nc2ncnn12 | . | . | 12µM | . | . | 16µM
COc1cccc(C(C(=O)NCc2ccco2)N(C(=O)Cn2nnc3ccccc32)C2CC2)c1OC (centres undefined) | . | . | 13µM | . | . | 18µM
O=C(O)c1ccc(-n2cccc2/C=C2/NC(=O)N(c3ccccc3)C2=O)cc1 | . | / | . | . | . | .
COc1ccc(NC(=O)CN2C(=O)COc3ccc(S(=O)(=O)N4CCCCC4)cc32)c(OC)c1 | . | . | ? | -54 | . | 15µM
CC(=O)NCc1ccc(S(=O)(=O)N2CCCN(C)CC2)cc1 | . | / | 23µM | . | . | ?
COC(CNC(=O)CCc1c(C)nc2c(-c3ccccc3)c(C)nn2c1C)OC | . | / | . | . | . | ?
CCC(C)(C)n1nnnc1CN1CCN(c2nc3cc(OC)ccc3cc2C#N)CC1 | . | . | 23µM | -56 | . | ?
C=CCn1c(SCC(=O)Nc2cc(C)on2)nnc1-c1ccccc1F | . | . | . | . | . | .
CNc1ccc(-c2nc(-c3ccncc3)no2)cc1[N+](=O)[O-] | . | . | . | / | . | .
CCCc1nn2c(=O)cc(COC(=O)c3ccccc3NC(=O)c3ccc(OCC)cc3)nc2s1 | . | . | . | / | . | .
COc1ccc(C(CC(=O)Nc2ccccc2OC)n2cccc2)cc1 (centres undefined) | . | . | 10µM | . | . | 16µM
Cc1ccc(CNC(=O)c2ccc(CS(=O)Cc3ccccc3Cl)o2)cc1 (centres undefined) | . | . | . | . | . | ?

Bioassay records deposited in PubChem BioAssay by National Center for Advancing Translational Sciences (NCATS).
